# In PubChem BioAssay AID2156 (Johns Hopkins Ion Channel Center, 2009):
# Hit rate of the full screen: of about 310,000 compounds, about 3,400 (1.1%) were called active.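 The calls were made as follows: active = fluorescence ratio B-score at most minus 3 library SDs, with starting brightness B-score within 2 library SDs (cut at about -5.5 in these data); inactive = the rest, inconclusive results apart.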 Only a selection was taken, and actives are over-represented in it overall.
# Target: Potassium voltage-gated channel subfamily KQT member 2 (Rattus norvegicus) (UniProt O88943)
# Sequence (O88943 whole entry, looked up): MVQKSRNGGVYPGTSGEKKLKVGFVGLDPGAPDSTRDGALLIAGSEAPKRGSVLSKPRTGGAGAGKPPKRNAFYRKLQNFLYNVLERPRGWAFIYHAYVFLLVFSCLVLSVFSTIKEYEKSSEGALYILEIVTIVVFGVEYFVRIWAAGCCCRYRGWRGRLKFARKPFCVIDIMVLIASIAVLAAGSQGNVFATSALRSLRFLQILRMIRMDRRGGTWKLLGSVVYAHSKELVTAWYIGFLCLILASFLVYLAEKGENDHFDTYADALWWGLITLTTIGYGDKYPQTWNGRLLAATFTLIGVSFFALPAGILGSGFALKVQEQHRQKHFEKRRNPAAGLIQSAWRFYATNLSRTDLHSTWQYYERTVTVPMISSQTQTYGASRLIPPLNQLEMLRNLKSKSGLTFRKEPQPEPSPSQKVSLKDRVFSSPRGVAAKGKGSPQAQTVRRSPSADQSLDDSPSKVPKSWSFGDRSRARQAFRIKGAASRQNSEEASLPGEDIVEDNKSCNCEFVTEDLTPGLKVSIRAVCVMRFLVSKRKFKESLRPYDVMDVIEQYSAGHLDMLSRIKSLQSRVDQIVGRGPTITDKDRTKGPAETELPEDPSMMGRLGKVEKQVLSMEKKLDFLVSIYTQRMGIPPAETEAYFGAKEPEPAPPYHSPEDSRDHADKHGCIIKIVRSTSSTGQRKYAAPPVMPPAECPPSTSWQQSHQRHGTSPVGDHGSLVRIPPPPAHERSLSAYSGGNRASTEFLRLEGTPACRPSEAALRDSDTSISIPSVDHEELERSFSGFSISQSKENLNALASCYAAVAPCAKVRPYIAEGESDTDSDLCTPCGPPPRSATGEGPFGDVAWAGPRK
# Assay: KCNQ2 channel blockers in CHO-K1 cells – cell-based, FluxOR thallium flux, B-score, primary screen (AID 2156)
# Conditions: 20 min, at 10 µM; hits give low values
row,SMILES,B-score
1,Cc1ccc(C(=O)c2c(NC(=O)c3ccccc3)sc(C)c2C)cc1,-7.48 (active)
2,O=C(NCc1ccccc1)C(c1ccccc1)N(C(=O)c1csnn1)c1ccc(F)cc1 (stereo not drawn),-1.89 (inactive)
3,COc1ccc(C(=O)NC2CCCc3c2cnn3-c2cccc(C)c2C)c(OC)n1 (stereo not drawn),-6.25 (active)
4,Cn1c(=O)c2c(nc(SCC(=O)Nc3ccccc3N3CCCCC3)n2C)n(C)c1=O,-0.67 (inactive)
5,COc1ccc(NC(=O)CN(C)C(=O)c2ccc(NC3CC3)c([N+](=O)[O-])c2)cc1,inactive
6,CCS(=O)(=O)c1cc([N+](=O)[O-])c(Sc2ccccc2N)s1,inactive
7,CCOc1ccc(NC(=O)N(CCC(C)C)C(C)c2ccco2)cc1 (stereo not drawn),-2.46 (inactive)
8,COc1cc(Cl)ccc1OCc1cc(C(=O)N2CC[C@@H]3CCCC[C@H]3C2)no1,-3.02 (inactive)
9,COCCN(C(=O)COC(=O)Cc1cccc(OC)c1)c1c(N)n(Cc2ccccc2)c(=O)[nH]c1=O,inactive
10,CC1CCCCC1NC(=O)c1cc(=O)[nH]c2ccccc12 (stereo not drawn),-0.66 (inactive)
11,COc1ccc(/C(C)=N/NC(=O)CCC(=O)Nc2ccc(Cl)cc2Cl)c(OC)c1,-2.5 (inactive)
12,CC1CCN(C(=O)c2ccc3c(c2)NC(=O)CN3)CC1,-0.25 (inactive)
13,O=C(COc1ccccc1)Nc1ccc(F)cc1,-1.43 (inactive)
14,O=C(N/N=C/c1cc(Br)c(O)c([N+](=O)[O-])c1)C(O)(c1ccccc1)c1ccccc1,inactive
15,COc1ccc(OC)c(NC(=O)CN(Cc2ccc(Cl)cc2)S(C)(=O)=O)c1,-0.01 (inactive)
16,Cc1sc(NC(=O)c2ccc3ncsc3c2)c(C(N)=O)c1C,inactive
17,Cc1ccc(N2C(=O)C3C(c4ccccc4)(C2=O)C3(c2ccccc2)c2ccccc2)cc1 (stereo not drawn),-9.48 (active)
18,COc1cnn(-c2ccc([N+](=O)[O-])cc2)c(=O)c1Cl,-0.13 (inactive)
19,O=C(Nc1ccccc1)N1CCN(C(=O)Nc2ccccc2)CC1,inactive
20,Cc1ccc(-c2nc3ccccc3[nH]2)cc1N,-0.17 (inactive)

row,SMILES,B-score
1,COc1cc(NC(=O)CSC(=S)N2CCCC2)c(OC)cc1Cl,inactive
2,Cc1cc(OCCCCOc2ccc(C#N)cc2)ccc1[N+](=O)[O-],-6.09 (active)
3,CC(C)(C)N1CC(c2nc3ccccc3n2Cc2ccc(F)cc2)CC1=O (stereo not drawn),-5.93 (active)
4,CC(C)N(Cc1nnc(-c2ccc(Cl)cc2)o1)C(=O)C1=COCCO1,-1.82 (inactive)
5,CCOC(=O)C(C)Sc1nc2ccccc2c(=O)n1CC1CCCCC1 (stereo not drawn),-10.1 (active)
6,CCN(CC)c1ccc(S(=O)(=O)N2CCCCC2)cc1NC(=O)C1=COCCO1,-0.93 (inactive)
7,CCC1(c2ccccc2)NC(=O)N(CC(=O)Nc2ccccc2C(=O)NC2CCCC2)C1=O (stereo not drawn),inactive
8,CCOc1ccc(S(=O)(=O)Nc2ccc(C(=O)NCCCN3CCCC3=O)cc2)cc1,inactive
9,O=C(Nc1ccccc1N1CCCC1)c1ccc(F)c(S(=O)(=O)N2CCOCC2)c1,-0.88 (inactive)
10,O=C(NN1CCOCC1)c1cccc(F)c1,inactive
11,CCc1ccccc1NC(=S)Nc1cc(OC)c(NC(=O)C(C)C)cc1OC,-0.92 (inactive)
12,CCOC(=O)C1=C(NC(=S)NC(=O)c2ccccc2)c2ccccc2CC1(C)C,-1.51 (inactive)
13,CC1=C(C(=O)Nc2ccccc2)C(c2ccco2)C(C#N)=C(SCC(N)=O)N1 (stereo not drawn),inactive
14,CSc1nc2ccccc2c(=O)n1Cc1ccc(F)cc1,inactive
15,Cc1ccc(C)c(NC(=O)C2Cc3ccccc3CN2C(=O)OCc2ccccc2)c1 (stereo not drawn),-6.25 (active)
16,CC(C)n1c(COc2ccccc2)nc2ccccc21,-0.24 (inactive)
17,CCCC(=O)Nc1ccc(Cl)c(NC(=O)c2ccc(Br)o2)c1,inactive
18,O=C(CN1CCN(C2CCCCC2)CC1)Nc1ccccc1N1CCCCC1,inactive
19,O=C(Nc1ccc(Cl)c(Cl)c1)N1CC=C(c2ccccc2)CC1,-8.43 (active)
20,CCCCn1c(N)c(N(CCOC)C(=O)c2cccc(S(=O)(=O)N(C)c3ccccc3)c2)c(=O)[nH]c1=O,-0.06 (inactive)

row,SMILES,B-score
1,O=C(Nc1ccccc1-c1ccccc1)c1ccccc1[N+](=O)[O-],-3.5 (inactive)
2,CCOc1ccc(C(C)=O)cc1COC(=O)CNC(=O)c1cccs1,inactive
3,c1ccc(-c2nc(NCc3ccco3)c3ccccc3n2)cc1,-3.7 (inactive)
4,Nc1c(-c2ccccc2)nnn1Cc1ccccc1,inactive
5,CCN1C(=O)[C@H]2[C@@H](c3ccc(C)cc3)N3C(=O)N(c4cccc(Br)c4)C(=O)[C@@]3(CC)[C@H]2C1=O,-0.8 (inactive)
6,Cc1cc(OCC(=O)Nc2c(C)n(C)n(-c3ccccc3)c2=O)ccc1[N+](=O)[O-],-0.54 (inactive)
7,O=C(Cc1c[nH]c2ccccc12)OCCOC(=O)Cc1c[nH]c2ccccc12,-7.66 (active)
8,CC(=O)Nc1ccc(NC(=O)CSC2=NS(=O)(=O)c3ccccc3N2)cc1,inactive
9,COc1ccc(S(=O)(=O)NCCCc2ccccc2)cc1,inactive
10,CCCNC(=O)c1ccc(N2CCC3(CC2)CC(c2cccc(Br)c2)=NO3)c(NC(=O)c2ccco2)c1,-0.15 (inactive)
11,CCOc1ccc(C(CC(=O)O)NC(=O)COc2ccccc2)cc1 (stereo not drawn),-5.97 (active)
12,c1ccc2c(CSCc3nc4ccccc4[nH]3)cccc2c1,-4.3 (inactive)
13,CCC1CCC/C1=N\NC(=O)c1ccc(Cl)cc1 (stereo not drawn),inactive
14,COc1ccccc1-c1n[nH]c2c1[C@H](C)CC[C@H]2C(C)C,-10.1 (active)
15,COc1ccc(C(CNC(=O)c2cccc(S(=O)(=O)Nc3ccccc3Cl)c2)N2CCOCC2)cc1 (stereo not drawn),inactive
16,COC(=O)C1=C(C)N(c2ccc(Br)cc2)C(=O)/C1=C\c1ccco1,-1.96 (inactive)
17,Cc1ccccc1NC(=O)C(C)OC(=O)CCC(=O)N(CC(C)C)c1c(N)n(CC(C)C)c(=O)[nH]c1=O (stereo not drawn),inactive
18,CCOc1ccc(NC(=O)c2ccc(NC(=O)CN3C(=O)C(=O)N(CC(C)C)C3=O)cc2)cc1,inactive
